“And” between values parts separate entries of the source, which are not always exact repeats. Identical values can stand only once. The campaign covered roughly 5,500 compounds. About 2,000 (36%) were called active. Not shown: some 18% with an inconclusive outcome. Cut-off read from the data, not from the text of the source: active = normalized growth mostly below about 0.91 (no sharp cut-off); inconclusive = no clear call, values can overlap the other calls; inactive = mostly above about 0.92. This is one part of the list.
Assay: chemical genetic growth profiling, strain panel (AID 1159580);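 note: tested at 20 µM; growth read once vehicle control cultures reached saturation at 30 °C; 1 = growth at the plate median or of vehicle wells; lower values mean less growth of the strain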
Details: S. cerevisiae deletion strains, growth OD
[1] = locus YCL061C, strain MRC1, hits give low values
[2] = locus YDL101C, strain DUN1, hits give low values
[3] = locus YHR030C, strain SLT2, hits give low values

Measured: normalized growth

COC(=O)C1=COC(C)C2CN3CCC4(C(=O)Nc5ccccc54)C3CC12 (centres undefined)
inactive: locus YAL021C, strain ccr4, hits give low values 1.02 and 1.01 | locus YAL026C, strain drs2, hits give low values 1.02 | locus YAL030W, strain snc1, hits give low values 1.01 | locus YBL061C, strain skt5, hits give low values 1.04 and 1.02 and 1.03 | locus YBR009C, strain hhf1, hits give low values 1.04 and 1.01 and 1.02 | locus YBR023C, strain chs3, hits give low values 1.02 and 1.01 | locus YBR171W, strain sec66, hits give low values 1.03 and 1.02 | locus YBR231C, strain swc5, hits give low values 1.02 | locus YBR279W, strain paf1, hits give low values 1.02 and 1.01 | locus YCL011C, strain gbp2, hits give low values 1.02 and 1.01 | locus YCL016C, strain dcc1, hits give low values 1.01 | [1] 1.02 and 1.01 | locus YCL069W, strain vba3, hits give low values 1.02 and 1.01 | locus YCR088W, strain abp1, hits give low values 1.02 and 1.01 | locus YDL005C, strain med2, hits give low values 1.02 and 1.01 | locus YDL040C, strain nat1, hits give low values 1.02 | locus YDR001C, strain nth1, hits give low values 1.02 and 1.01 | locus YDR069C, strain doa4, hits give low values 1.02 and 1.04 | locus YDR137W, strain rgp1, hits give low values 0.988 and 0.962 and 0.914 | locus YDR159W, strain sac3, hits give low values 1.05 and 1.02 and 1.03 | locus YDR195W, strain ref2 0.992 and 0.996 and 1.01 | locus YDR297W, strain sur2, hits give low values 1.02 | locus YDR334W, strain swr1, hits give low values 1.02 and 1.01 | locus YDR335W, strain msn5, hits give low values 1.03 and 1.02 | locus YDR392W, strain spt3, hits give low values 1.04 and 1.02 | locus YEL003W, strain gim4, hits give low values 1.03 and 1.02 | locus YEL037C, strain rad23, hits give low values 1.01 and 1.02 | locus YEL061C, strain CIN8 (second series), hits give low values 1.02 and 1.01 | locus YER015W, strain faa2, hits give low values 1.02 | locus YER016W, strain bim1, hits give low values 1.01 and 1.02 | locus YER111C, strain swi4, hits give low values 1.03 and 1.02 and 1.04 | locus YER155C, strain BEM2 (second series), hits give low values 1.03 and 1.02 and 1.04 | locus YFR010W, strain ubp6, hits give low values 1.02 | locus YGL167C, strain pmr1, hits give low values 1.03 and 1.01 and 1.02 | locus YGL173C, strain kem1, hits give low values 1.04 and 1.02 and 1.03 | locus YGL227W, strain vid30, hits give low values 1.03 and 1.01 and 1.02 | locus YGL240W, strain doc1, hits give low values 1.02 | locus YGL253W, strain hxk2, hits give low values 1.02 and 1.01 | locus YHR013C, strain ard1, hits give low values 1.03 and 1.01 and 1.02 | locus YHR027C, strain rpn1, hits give low values 1.02 and 1.01 | locus YHR142W, strain chs7, hits give low values 1.02 and 1.01 | locus YJL092W, strain hpr5, hits give low values 1.03 and 1.01 and 1.02 | locus YJL095W, strain BCK1 (second series), hits give low values 1.01 and 1.02 | locus YJL115W, strain asf1, hits give low values 1.02 and 1.01 | locus YJL129C, strain trk1, hits give low values 1.03 and 1.02 | locus YJL154C, strain vps35, hits give low values 1.02 and 1.01 | locus YJL164C, strain tpk1, hits give low values 1.02 and 1.03 | locus YJL166W, strain qcr8, hits give low values 1.03 and 1.01 and 1.02 | locus YJL187C, strain SWE1, hits give low values 1.02 and 1.01 | locus YKL160W, strain elf1, hits give low values 1.02 | locus YKR026C, strain gcn3, hits give low values 1.02 and 1.03 | locus YKR091W, strain srl3, hits give low values 1.02 and 1.03 | locus YLL001W, strain dnm1, hits give low values 1.03 and 1.02 | locus YLL026W, hits give low values 1.01 and 1.02 | locus YLL041C, strain sdh2, hits give low values 1.02 and 1.01 | locus YLR027C, strain aat2, hits give low values 1.03 and 1.01 | locus YLR221C, strain rsa3, hits give low values 1.02 and 1.01 | locus YLR258W, strain gsy2, hits give low values 1.02 | locus YLR262C, strain YPT6 (second series), hits give low values 1.02 and 1.01 and 0.938 | locus YLR320W, strain mms22, hits give low values 1.04 and 1.03 | locus YLR342W, strain FKS1, hits give low values 1.02 | locus YLR357W, strain rsc2, hits give low values 1.02 and 0.996 and 1.03 | locus YLR370C, strain arc18, hits give low values 1.03 and 1 and 1.01 | locus YLR384C, strain iki3, hits give low values 1.02 and 1.01 | locus YML120C, strain ndi1, hits give low values 1.04 and 1.02 and 1.03 | locus YMR058W, strain fet3, hits give low values 1.02 | locus YMR125W, strain sto1, hits give low values 1.02 and 1.04 | locus YMR129W, hits give low values 1.02 and 1.01 | locus YMR205C, strain PFK2, hits give low values 1.03 and 1.02 | locus YMR231W, strain pep5, hits give low values 1 and 1.01 | locus YNL071W, strain lat1, hits give low values 1.02 and 1.01 | locus YNL209W, strain ssb2, hits give low values 1.02 and 1.01 | locus YNL248C, strain rpa49, hits give low values 1.02 and 1.01 | locus YNL322C, strain KRE1 (second series), hits give low values 1.01 and 1.02 | locus YNR049C, strain mso1, hits give low values 1.02 and 1.01 and 1.03 | locus YOR001W, strain rrp6, hits give low values 1.03 and 1.02 | locus YOR070C, strain gyp1, hits give low values 1.02 and 1.01 | locus YOR080W, strain dia2, hits give low values 1.03 and 1.02 | locus YOR083W, strain WHI5, hits give low values 1.02 and 1.01 | locus YOR106W, strain vam3, hits give low values 1.02 | locus YOR265W, strain rbl2, hits give low values 1.01 and 1.02 | locus YOR270C, strain vph1, hits give low values 1.02 and 1.04 and 1.03 | locus YOR290C, strain snf2, hits give low values 1.02 | locus YPL051W, strain arl3, hits give low values 1.01 | locus YPL078C, strain atp4, hits give low values 1.02 | locus YPL106C, strain sse1, hits give low values 0.998 and 1 and 1.02 | locus YPL240C, strain hsp82, hits give low values 1 and 1.02

Nc1ncnc(SCc2ccc(Cl)cc2)n1
inactive: locus YAL013W, strain DEP1, hits give low values 0.984 | locus YBR229C, strain ROT2, hits give low values 1.01 | [1] 1.02 | [2] 0.988 | locus YDR150W, strain NUM1, hits give low values 1.04 | locus YEL061C, strain CIN8, hits give low values 0.968 | locus YGR078C, strain PAC10, hits give low values 1 | [3] 1.08 | locus YHR087W, strain rtc3, hits give low values 1 | locus YJR043C, strain POL32, hits give low values 0.999 | locus YJR075W, strain HOC1, hits give low values 1.01 | locus YLR039C, strain RIC1, hits give low values 0.835 | locus YLR058C, strain SHM2 (second series), hits give low values 0.999 | locus YLR085C, strain ARP6, hits give low values 0.994 | locus YLR262C, strain YPT6, hits give low values 0.988 | locus YML094W, strain GIM5, hits give low values 0.992 | locus YMR219W, strain ESC1, hits give low values 0.996 | locus YMR263W, strain SAP30, hits give low values 0.989 | locus YMR307W, strain GAS1, hits give low values 0.995 | locus YNL153C, strain GIM3, hits give low values 1.01 | locus YNL298W, strain CLA4 (second series), hits give low values 0.98 | locus YNL322C, strain KRE1, hits give low values 0.987 | locus YNR030W, strain Alg12, hits give low values 1.02 | locus YPL055C, strain LGE1, hits give low values 1.01 | locus YPL241C, strain CIN2, hits give low values 0.993 | locus YPR135W, strain CTF4, hits give low values 1.14

Clc1ccc(CSc2nccn2-c2cc(Cl)ccc2Cl)cc1
active: [3] 0.69
inactive: locus YAR019C, strain CDC15, hits give low values 0.969 | locus YBL105C, strain PKC1, hits give low values 0.964 | locus YBR135W, strain CKS1, hits give low values 0.96 | locus YBR136W, strain MEC1, hits give low values 0.951 | locus YBR160W, strain CDC28, hits give low values 0.963 | locus YDL017W, strain CDC7, hits give low values 0.969 | locus YDL028C, strain MPS1, hits give low values 0.949 | [2] 0.97 | locus YDL108W, strain KIN28, hits give low values 0.937 | locus YDL132W, strain cdc53, hits give low values 0.978 | locus YDL214C, strain PRR2, hits give low values 0.888 | locus YDR052C, strain DBF4, hits give low values 0.962 | locus YDR054C, strain cdc34, hits give low values 0.946 | locus YDR226W, strain ADK1, hits give low values 0.954 | locus YDR477W, strain SNF1, hits give low values 0.888 | locus YER123W, strain YCK3, hits give low values 0.784 | locus YER133W, strain GLC7, hits give low values 0.884 | locus YFL009W, strain cdc4, hits give low values 0.951 | locus YFL029C, strain CAK1, hits give low values 0.965 | locus YFR003C, strain YPI1, hits give low values 0.958 | locus YFR019W, strain FAB1, hits give low values 0.909 | locus YFR028C, strain CDC14, hits give low values 0.961 | locus YGR040W, strain KSS1, hits give low values 0.872 | locus YGR052W, strain FMP48, hits give low values 0.946 | locus YGR092W, strain DBF2, hits give low values 0.801 | locus YHR079C, strain IRE1, hits give low values 0.88 | locus YHR082C, strain KSP1, hits give low values 0.951 | locus YHR205W, strain SCH9, hits give low values 0.893 | locus YIL147C, strain SLN1, hits give low values 0.953 | locus YJL095W, strain BCK1, hits give low values 0.886 | locus YJL128C, strain PBS2, hits give low values 0.987 | locus YJL157C, strain FAR1, hits give low values 0.867 | locus YJR016C, strain ILV3, hits give low values 0.963 | locus YJR066W, strain TOR1 (second series), hits give low values 0.829 | locus YJR066W, strain TOR1, hits give low values 0.948 | locus YKL048C, strain ELM1, hits give low values 0.927 | locus YKL067W, strain YNK1, hits give low values 0.894 | locus YKL101W, strain HSL1, hits give low values 0.887 | locus YKL193C, strain SDS22, hits give low values 0.961 | locus YKL203C, strain TOR2, hits give low values 0.915 | locus YLR113W, strain HOG1, hits give low values 0.884 | locus YLR133W, strain CKI1, hits give low values 0.886 | locus YLR403W, strain SFP1, hits give low values 0.832 | locus YML070W, strain DAK1, hits give low values 0.872 | locus YMR001C, strain CDC5, hits give low values 0.964 | locus YMR205C, strain PFK2 (second series), hits give low values 0.879 | locus YMR277W, strain FCP1, hits give low values 0.958 | locus YNL006W, strain LST8, hits give low values 0.961 | locus YNL020C, strain ARK1, hits give low values 0.859 | locus YNL161W, strain CBK1, hits give low values 0.964 | locus YNL183C, strain NPR1, hits give low values 0.909 | locus YNL207W, strain RIO2, hits give low values 0.965 | locus YNL222W, strain SSU72, hits give low values 0.961 | locus YNL307C, strain MCK1 (second series), hits give low values 0.879 | locus YOL078W, strain AVO1, hits give low values 0.962 | locus YOL136C, strain PFK27, hits give low values 0.872 | locus YOR061W, strain CKA2, hits give low values 0.817 | locus YOR119C, strain RIO1, hits give low values 0.856 | locus YOR231W, strain MKK1, hits give low values 0.868 | locus YOR329C, strain SCD5, hits give low values 0.967 | locus YPL031C, strain PHO85, hits give low values 0.866 | locus YPL153C, strain RAD53, hits give low values 0.847 | locus YPL204W, strain HRR25, hits give low values 0.86 | locus YPL209C, strain IPL1, hits give low values 0.96 | locus YPL256C, strain CLN2, hits give low values 0.977 | locus YPR025C, strain CCL1, hits give low values 0.964 | locus YPR106W, strain ISR1, hits give low values 0.978 | locus YPR111W, strain DBF20, hits give low values 0.976 | strain NNK1, hits give low values 0.974 | strain TSCII, hits give low values 0.962
